Reference: PubChem BioAssay (NCI)
This is part of a sample that, as a whole, favours compounds with a hit. Of some 83,000 tested, about 20% had one in any assay.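 96-well plates, one dose, 48 hours. Percent growth reported; active if below 10.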 Values without a mark were called inactive. Active and inactive are the calls of the source.

system: HL-60(TB) leukemia; experiment: NCI-60 one-dose screen, 48 h (100 = growth as untreated, 0 = no growth, -100 = all killed); details: 10 µM unless noted

Question: With `Cl` as the compound, how does the growth read?
Answer: The growth was 107%.

Question: With `Nc1ccc(Sc2ccc3c4c2cccc4c(=O)n2c4ccccc4nc32)cc1` as the compound, how does the growth read?
Answer: The growth was 18.2%.

Question: With `CC(=O)CCS(=O)c1ccccc1` (configuration not stated) as the compound, how does the growth read?
Answer: Its growth is 97.4%.

Question: Which growth does the source give for `O=C1C(N2CCOCC2)=C(I)C(=O)c2ncccc21` here?
Answer: The growth was 80.9%.

Question: Which growth does the source give for `O=C(O)c1ccc(NC(=O)c2ccc(Nc3ccnc(C(F)(F)F)c3)cc2)cc1` here?
Answer: The growth was 97.4%.

Question: With `COc1ccc(C2[C@@H](Cl)C(=O)N2c2cc(OC)c(OC)c(OC)c2)cc1Cl` (some centres not stated) as the compound, how does the growth read?
Answer: The growth was -30.3% (active).

Question: For `CCCCN(CCC#N)C(N)=O`, which growth is on record?
Answer: The growth was 99.6%.

Question: Which growth does the source give for `COc1ccc(C(=O)/C=C/c2ccccc2)cc1S(N)(=O)=O` here?
Answer: The growth was 64.2%.

Question: `COc1cc(-c2n[nH]nc2-c2ccc3c(c2)OCCO3)cc(OC)c1OC` was tested. Which growth did it give?
Answer: Its growth is -5.41% (active).

Question: Which growth does the source give for `CCCCCc1ccc(C)cc1OC(=O)CCl` here?
Answer: The growth was 114%.

Question: Which growth does the source give for `C#CCn1cnc2cnc(Nc3cccc(NC(=O)C=C)c3)nc21` here?
Answer: The growth was 8.32% [6.25 µM] (active).

Question: With `COc1ccc(COC(=O)CC(C)C)cc1` as the compound, how does the growth read?
Answer: Its growth is 99.7%.

Question: Which growth does the source give for `c1ccc(Cc2cccc[n+]2C(c2ccccc2)c2ccccc2)cc1` here?
Answer: The growth was 4.63% (active).

Question: With `Nc1ccccc1NC(=O)c1ccc(CSc2nc(N3CCOCC3)c3cccn3n2)cc1` as the compound, how does the growth read?
Answer: Its growth is -19.4% (active).

Question: How did the growth turn out when `COc1ccc(/C(C)=N/NC(=O)CSc2nc3ccccc3c(=O)n2CCc2ccc(S(N)(=O)=O)cc2)cc1` was run?
Answer: The growth was 76.7%.

Question: Which growth does the source give for `CCc1ccc2c(c1)N(CCO)C1=C(C(=O)OC1)C2c1cccc(Br)c1` (configuration not stated) here?
Answer: The growth was -9.76% (active).

Question: How did the growth turn out when `Brc1cccc(-c2nc(-c3ccc4c(c3)OCCO4)co2)c1` was run?
Answer: The growth was 29.1% [25 µM].
